Consider 22 compounds from PubChem BioAssay (NCI).

Molecules are shown by their SMILES. Compounds without any hit were thinned out: in the full panel of roughly 83,000, 20% have a hit.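 Values shown are percent growth following 48 h exposure of cells in 96-well plates to a single concentration of compound; below 10 was considered active.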 A number with no mark means an inactive call. The source made the active and inactive calls.

Some test systems named below: SR leukemia; RPMI-8226 leukemia; OVCAR-8 ovarian; OVCAR-5 ovarian; OVCAR-4 ovarian; SK-OV-3 ovarian; IGROV1 ovarian; HS 578T breast; NCI/ADR-RES ovarian; OVCAR-3 ovarian.
Assay in all cases: NCI-60 one-dose screen, 48 h (100 = growth as untreated, 0 = no growth, -100 = all killed)
Settings in all cases: 10 µM unless noted

For the compound `CN1CCN(Cc2ccc(NC(=O)c3cncc(C#Cc4cnc5ccc(OCCCS(C)(=O)=O)nn45)c3)cc2C(F)(F)F)CC1`, the growth in the assay with SR leukemia was 3.03% (active); in the assay with RPMI-8226 leukemia, -3.99% (active); in the assay on OVCAR-8 ovarian, -20.5% (active); in the assay with OVCAR-5 ovarian, 3.1% (active); in the assay on OVCAR-4 ovarian, -29.7% (active); in the assay on SK-OV-3 ovarian, -10.9% (active). Moreover, the growth in the assay with IGROV1 ovarian is -13.9% (active); in the assay on HS 578T breast, -24.1% (active); in the assay with NCI/ADR-RES ovarian, 75%.
As for `CCN1CCN(c2ccc(NC(=O)Nc3ccc4c(ccn4-c4ccnc(C(=O)NC)c4)c3)cc2C(F)(F)F)CC1`, the growth was -2.78% (active) with SR leukemia; 8.67% (active) in the assay on RPMI-8226 leukemia; 98.4% in the assay on OVCAR-8 ovarian; 89% with OVCAR-5 ovarian; 87% in the assay on OVCAR-4 ovarian; 80.6% with SK-OV-3 ovarian. The results for the growth in the assay with IGROV1 ovarian, in the assay with HS 578T breast and with NCI/ADR-RES ovarian were 79.3%, 34.6% and 86.5%, respectively.
Consider `COc1ccc(/C=N/N=C(/c2ccccc2)c2ccc3nc(-c4ccc(Cl)cc4)[nH]c3c2)cc1`, for which the growth in the assay with SR leukemia is 71.2%; in the assay with RPMI-8226 leukemia it was 48.6%; in the assay with OVCAR-8 ovarian, 80.4%; in the assay on OVCAR-5 ovarian, 81.5%; in the assay on OVCAR-4 ovarian, 75%; in the assay with SK-OV-3 ovarian, 93.2%. The growth is 97.5% in the assay on IGROV1 ovarian, 97.4% with HS 578T breast and 85% in the assay on NCI/ADR-RES ovarian.
As for `Cc1cc(=O)[nH]c(O)c1C#N`, the growth with SR leukemia is 99.3%; with RPMI-8226 leukemia it was -72% (active); in the assay with OVCAR-8 ovarian, 102%; in the assay on OVCAR-5 ovarian, 97.2%; with OVCAR-4 ovarian, 98.3%; in the assay on SK-OV-3 ovarian, 106%. Moreover, the growth in the assay with IGROV1 ovarian is 103%; in the assay on HS 578T breast, 116%; with NCI/ADR-RES ovarian it was 106%.
In the case of `Brc1ccc(-c2cc(-c3ccc4c(c3)OCCO4)n[nH]2)s1`, the growth is 17.7% in the assay on SR leukemia; 13.4% with RPMI-8226 leukemia; 36% with OVCAR-8 ovarian; 58.1% in the assay on OVCAR-5 ovarian; 71.7% in the assay with OVCAR-4 ovarian; 55.1% with SK-OV-3 ovarian. The growth is 34.6% in the assay on IGROV1 ovarian, 51.4% in the assay on HS 578T breast and 6.64% (active) in the assay with NCI/ADR-RES ovarian.
Take `Nc1ccc(Nc2ncnc3sc4c(c23)CCN(Cc2ccccc2)C4)cc1`: the growth in the assay on SR leukemia was 82.9%; in the assay with RPMI-8226 leukemia, 94.3%; in the assay on OVCAR-8 ovarian, 99.3%; in the assay with OVCAR-5 ovarian it was 107%; with OVCAR-4 ovarian, 96.8%; in the assay on SK-OV-3 ovarian it was 113%. Further, the values for the growth with IGROV1 ovarian, in the assay with HS 578T breast and in the assay with NCI/ADR-RES ovarian were 101%, 98.2% and 101%, respectively.
For the compound `CN1CCN(Cc2ccc(NC(=O)c3cncc(C#Cc4cnc5ccc(OC6CCOCC6)nn45)c3)cc2C(F)(F)F)CC1`, the growth with SR leukemia is -16.2% (active); in the assay with RPMI-8226 leukemia, -20.9% (active); in the assay with OVCAR-8 ovarian, -58.8% (active); in the assay with OVCAR-5 ovarian it was -55.4% (active); with OVCAR-4 ovarian, -53.7% (active); in the assay with SK-OV-3 ovarian it was -73.7% (active). Besides, the values for the growth in the assay on IGROV1 ovarian, with HS 578T breast and in the assay on NCI/ADR-RES ovarian were -43.3% (active), -38.1% (active) and -37.7% (active), respectively.
For the compound `CCCCSC1=C(Cl)CN(c2ccccc2)C1=O`, the growth in the assay on SR leukemia was 71.5%; with RPMI-8226 leukemia, 78%; with OVCAR-8 ovarian, 102%; with OVCAR-5 ovarian, 98.8%; with OVCAR-4 ovarian, 107%; with SK-OV-3 ovarian, 105%. Also, the growth with IGROV1 ovarian was 106%; with HS 578T breast, 98.6%; in the assay with NCI/ADR-RES ovarian, 103%.
For `CN1CCN(c2ccc(Nc3nc(NCCCNS(=O)(=O)c4ccc(C(F)(F)F)cc4)c4sccc4n3)cc2)CC1`, the growth with SR leukemia is 7.01% (active); in the assay with RPMI-8226 leukemia, -9.61% (active); in the assay with OVCAR-8 ovarian, -72.2% (active); with OVCAR-5 ovarian, -3% (active); in the assay with OVCAR-4 ovarian it was -35% (active); in the assay with SK-OV-3 ovarian, -37% (active). Besides, the growth in the assay with IGROV1 ovarian is -6.63% (active); in the assay with OVCAR-3 ovarian, -74.1% (active); with HS 578T breast, -35% (active); with NCI/ADR-RES ovarian, -2.63% (active).
Consider `CN(C)CC(=O)Nc1nc(-c2cccc(NS(=O)(=O)c3cccc4c(N(C)C)cccc34)c2)cs1`, for which the growth in the assay on SR leukemia was 74.9%; in the assay on RPMI-8226 leukemia, 60.6%; with OVCAR-8 ovarian it was 82.6%; in the assay with OVCAR-5 ovarian, 105%; with OVCAR-4 ovarian it was 87.1%; with SK-OV-3 ovarian, 107%. Also, the growth with IGROV1 ovarian was 90.7%; in the assay with HS 578T breast, 90.6%; with NCI/ADR-RES ovarian, 76.8%.
As for `CCNC(=O)Oc1ccc(/C(=C(/C)c2ccc(Cl)cc2)c2ccc(OCCN3CCCCCC3)cc2)cc1`, the growth is -5.81% (active) with SR leukemia; -14.9% (active) in the assay with RPMI-8226 leukemia; 51.5% in the assay with OVCAR-8 ovarian; 53.5% with OVCAR-5 ovarian; 43.4% in the assay with OVCAR-4 ovarian; 63.2% with SK-OV-3 ovarian. In addition, the growth is 49.5% with IGROV1 ovarian, -3.08% (active) in the assay on HS 578T breast and 38.1% in the assay on NCI/ADR-RES ovarian.
As to `COc1ccccc1N1CCN(C2=C(Cl)C(=O)c3ncccc3C2=O)CC1`, the growth is 12.4% in the assay with SR leukemia; 79.4% with RPMI-8226 leukemia; 90.5% in the assay with OVCAR-8 ovarian; 114% in the assay on OVCAR-5 ovarian; 85.7% in the assay with OVCAR-4 ovarian; 90.5% in the assay on SK-OV-3 ovarian. In addition, the growth was 86.3% in the assay on IGROV1 ovarian, 87.2% in the assay with HS 578T breast and 81.7% in the assay with NCI/ADR-RES ovarian.
In the case of `N#C/C(=C\c1ccc(-c2ccc(Cl)cc2)o1)C(=O)Nc1ncc(Cc2ccc(Br)cc2)s1`, the growth in the assay on SR leukemia is 16.8%; in the assay with RPMI-8226 leukemia, 64.1%; in the assay with OVCAR-8 ovarian it was 6.49% (active); in the assay on OVCAR-5 ovarian, 42.4%; in the assay on OVCAR-4 ovarian, -26.7% (active); in the assay on SK-OV-3 ovarian, 70.3%. Further, the values for the growth with IGROV1 ovarian, with HS 578T breast and in the assay with NCI/ADR-RES ovarian were 7.06% (active), -2.91% (active) and 8.56% (active), respectively.
Take `CCCCOc1ccc(S(=O)(=O)N2CCN(c3nc(C)cc(N4CCOCC4)n3)CC2)cc1`: the growth with SR leukemia is 42.4%; in the assay with RPMI-8226 leukemia it was 3.95% (active); in the assay on OVCAR-8 ovarian, 45%; in the assay with OVCAR-5 ovarian, 50.4%; in the assay on OVCAR-4 ovarian, 49%; in the assay on SK-OV-3 ovarian it was -11.6% (active). Moreover, the growth in the assay on IGROV1 ovarian was 7.73% (active); in the assay on HS 578T breast, 63.6%; in the assay on NCI/ADR-RES ovarian, 25.4%.
As for `CCCCCc1ccc(S(=O)(=O)Nc2cc(-c3csc(N)n3)ccc2OC)cc1`, the growth in the assay on SR leukemia is 98.9%; in the assay with RPMI-8226 leukemia it was 78.2%; with OVCAR-8 ovarian, 95.9%; in the assay with OVCAR-5 ovarian it was 110%; in the assay with OVCAR-4 ovarian, 100%; in the assay on SK-OV-3 ovarian, 127%. Also, the growth in the assay with IGROV1 ovarian was 84.5%; in the assay on HS 578T breast it was 97.1%; in the assay on NCI/ADR-RES ovarian, 88%.
Regarding `C/C(=N/N)c1nnn(-c2ccc(Br)cc2)c1C`, the growth with SR leukemia is 96%; with RPMI-8226 leukemia, 105%; in the assay with OVCAR-8 ovarian, 102%; in the assay on OVCAR-5 ovarian it was 93.2%; in the assay with OVCAR-4 ovarian it was 110%; with SK-OV-3 ovarian, 109%. For the same compound, the growth is 95.1% in the assay with IGROV1 ovarian, 102% with HS 578T breast and 104% in the assay with NCI/ADR-RES ovarian.
With `O=C1[C@H]2Cc3c([nH]c4ccccc34)[C@H](c3ccc(Br)cc3)N2C(=O)CN1C1CCN(CC2CCCCC2)CC1`, the growth in the assay with SR leukemia is -12.7% (active); with RPMI-8226 leukemia it was 43.2%; in the assay on OVCAR-8 ovarian it was 85.4%; in the assay on OVCAR-5 ovarian, 106%; in the assay on OVCAR-4 ovarian, 82.7%; in the assay with SK-OV-3 ovarian it was 87.9%. In addition, the values for the growth with IGROV1 ovarian, in the assay with HS 578T breast and in the assay with NCI/ADR-RES ovarian were 82.2%, 78% and 75.2%, respectively.
As to `O=C(COc1ccc(/C=C2\C(=O)Nc3cc(Cl)ccc32)cc1)Nc1ccc(Cl)cc1`, the growth in the assay with SR leukemia is 54.8%; in the assay with RPMI-8226 leukemia, 60.4%; in the assay with OVCAR-8 ovarian, 63.4%; in the assay on OVCAR-5 ovarian, 67.7%; with OVCAR-4 ovarian, 66.5%; in the assay on SK-OV-3 ovarian, 87.1%. Also, the results for the growth with IGROV1 ovarian, with HS 578T breast and with NCI/ADR-RES ovarian were 73.3%, 79.1% and 66.8%, respectively.
As for `Cc1ccc(-c2nc(SCC(=O)c3ccccc3)nc(Nc3ccc(S(N)(=O)=O)cc3)c2C#N)cc1`, the growth in the assay with SR leukemia is 56.9%; in the assay on RPMI-8226 leukemia, 65.4%; in the assay on OVCAR-8 ovarian, 34.6%; with OVCAR-5 ovarian, 97.3%; in the assay on OVCAR-4 ovarian, 24.3%; in the assay with SK-OV-3 ovarian it was 107%. Further, the growth in the assay with IGROV1 ovarian is 86.3%; with HS 578T breast, -0.186% (active); in the assay on NCI/ADR-RES ovarian, 81.7%.
`CC(C)(C)c1cc(NC(=O)Nc2ccc(-c3cn4c5c(sc4n3)CCc3cn(CCCN4CCCCC4)cc3-5)cc2)no1`: the growth in the assay with SR leukemia was -14% (active); in the assay with RPMI-8226 leukemia, -19.5% (active); in the assay with OVCAR-8 ovarian, -52% (active); in the assay with OVCAR-5 ovarian, -32.4% (active); with OVCAR-4 ovarian, -78.4% (active); in the assay on SK-OV-3 ovarian it was 97%. Moreover, the growth in the assay on IGROV1 ovarian is -78.5% (active); with HS 578T breast, 38.4%; in the assay with NCI/ADR-RES ovarian, -43% (active).
Consider `CCCCc1nc2c(N)nc3ccccc3c2n1Cc1cccc(CN)c1`, for which the growth in the assay with SR leukemia is 2.23% (active); in the assay with RPMI-8226 leukemia it was 42.5%; with OVCAR-8 ovarian it was 63.9%; with OVCAR-5 ovarian, 109%; in the assay with OVCAR-4 ovarian it was 53.6%; with SK-OV-3 ovarian, 91.2%. For the same compound, the growth with IGROV1 ovarian is 62.8%; with HS 578T breast, 67.2%; with NCI/ADR-RES ovarian, 93.5%.
With `O=c1c2ccccc2cc2n1CCN=C2c1ccccc1`, the growth in the assay on SR leukemia was 93.6%; with RPMI-8226 leukemia, 99.2%; in the assay on OVCAR-8 ovarian it was 101%; in the assay on OVCAR-5 ovarian it was 108%; with OVCAR-4 ovarian, 97.7%; in the assay with SK-OV-3 ovarian it was 103%. In addition, the growth in the assay with IGROV1 ovarian was 116%; in the assay on HS 578T breast it was 92.6%; in the assay on NCI/ADR-RES ovarian, 99.7%.
